# The entries come from a sample that favours hits as a whole.
# Methyltransferases – Primary Screen for Target Class Profiling of Small Molecule Inhibitors of Methyltransferases; hit rate 3.9% among 25,000; purified enzyme, MTase-Glo SAH luminescence; stronger effect = lower value; calls only at 40 µM; AID 1745853, 2022; call rule not given here
#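 Each enzyme was reacted with SAM and its substrate, with compounds tested once at 40 uM; SAH formed was read by MTase-Glo luminescence.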
# Active calls of the source: *; i = inactive; + = active, no number; ! = not active in a repeat. On the % scale 0 is the no-effect control and ±100 the full control effect.
SMILES,Methyltransferases
CC1(C)CC[C@]2(C(=O)OC3OC(CO)C(O)C(O)C3O)CC[C@]3(C)C(=CCC4[C@@]5(C)C[C@@H](O)[C@H](OC6OC(C(=O)O)C(O)C(O)C6O)C(C)(C)C5CC[C@]43C)[C@@H]2C1 (some centres not stated),i
Cc1ccc(Cn2nc3n(C(C)C)c(=O)c4ccc(C(=O)NCC(C)C)cc4n3c2=O)cc1,i
COc1ccc2cc3n(c2c1)CC(C)(C(=O)NC1CCCCC1)N(c1ccc2c(c1)OCO2)C3=O (configuration not stated),i
CCc1cccc(N2C(=O)c3ccccc3CC2(C)C(=O)NCc2ccccc2)c1 (configuration not stated),i
CC1CCC(NC(=O)CCc2nnc3n(Cc4ccccc4)c(=O)c4ccccc4n23)CC1 (configuration not stated),i
Cc1ccsc1C(=O)N1CCCC(CN2CCCC2)CC1 (configuration not stated),i
Cc1ccc(C)c(N2CCN(C(=O)CCc3nnc4n(CCCOC(C)C)c(=O)c5ccccc5n34)CC2)c1,i
CCC(C)NC(=O)c1ccc2c(=O)n(CC(C)C)c3nn(CC(=O)NCc4ccccc4)c(=O)n3c2c1 (configuration not stated),i
CC(=O)N1CCCC(c2nn(-c3ccccn3)c(=O)[nH]2)C1 (configuration not stated),i
CCC(C)NC(=O)c1ccc2c(=O)n(CCC(C)C)c3nn(Cc4ccccc4)c(=O)n3c2c1 (configuration not stated),i
CCCC1c2cccn2CCN1C(=O)Nc1cc(OC)cc(OC)c1 (configuration not stated),i
CS(=O)(=O)c1ccc(-n2nc(C(F)(F)F)cc2-c2ccc(F)cc2)cc1,i
COC(=O)COc1ccc2c(-c3ccccc3)cc(=O)oc2c1C,i
COc1ccc(OC)c(S(=O)(=O)N2CCC3(CC2)CC(CC(=O)N2CCOCC2)CCO3)c1 (configuration not stated),i
c1ccc2c(Nc3nnc(-c4ccncc4)s3)cccc2c1,i
N[C@@H](Cc1c[nH]c2ccc(O)cc12)C(=O)O,i
O=[S+]([O-])(CCC(F)(F)F)N1CCN(Cc2ccccc2-c2cccnc2)CC1,i
COc1cc(Nc2ncc3c(n2)-c2ccc(Cl)cc2C(c2c(F)cccc2OC)=NC3)ccc1C(=O)O,+!
CC1CCC(NC(=O)C2(C)Cn3c(cc4sccc43)C(=O)N2Cc2ccc(F)cc2)CC1 (configuration not stated),i
C=C(C(=O)O)[C@@H]1CC=C2CCC[C@H](C)[C@@]2(C)C1,i
COc1ccc(CNC(=O)CCC2CCCN(C(=O)CCN3CCCCO3)C2)c(OC)c1 (configuration not stated),i
CCc1nc2cc(N3CCC(C(=O)NCc4cccnc4)CC3)cnc2nc1CC,i
O=C(c1ccco1)N1CCCCC1c1nc(C2CC2)n[nH]1 (configuration not stated),i
Cc1cc(=O)oc2c(C=O)c(O)ccc12,+
COCCCNC(=O)C1(C)Cn2nc(-c3ccccc3)cc2C(=O)N1Cc1ccc(Cl)cc1 (configuration not stated),i
SMILES,Methyltransferases
COC(=O)c1ncn2c1C(=O)N(c1ccc(C(C)C)cc1)C(C)(C(=O)NCCCOC(C)C)C2 (configuration not stated),i
COc1cccc(NC(=O)Cn2c(=O)oc3cc(S(=O)(=O)N4CCCCC4C)ccc32)c1 (configuration not stated),+
O=C1CN(Cc2cccc(Cl)c2)S(=O)(=O)c2ccccc2N1Cc1cccc(F)c1,i
CC(C)CCN1C(=O)c2ccc(-c3ccco3)n2CC1(C)C(=O)NC1CCCC(C)C1C (configuration not stated),i
CC(C)Cc1cc(CC2(NC3CCOCC3)COC2)no1,i
C=CC(C)(O)CC/C=C(\C)C(=O)OC1CC2(C(=O)O)CCC3(C)C(=CCC4C5(C)CCC(OC6OC(COC7OCC(O)C(O)C7O)C(O)C(OC7OCC(O)C(O)C7O)C6OC6OC(CO)C(O)C(O)C6OC6OCC(O)C(O)C6O)C(C)(C)C5CCC43C)C2CC1(C)C (configuration not stated),i
Cc1cccc(Nc2nc(-c3ccncc3)cs2)c1,+
C=C1C(=O)OC2CC(C)C(CCC(C)=O)=CCC12 (configuration not stated),i
OC[C@H]1O[C@@H](OCCc2ccc(O)cc2)[C@H](O)[C@@H](O)[C@@H]1O,i
O=C(Cn1ccc2cc(S(=O)(=O)N3CCCC3)ccc21)NCCC1=CCCCC1,i
CCOC(=O)c1cc2n(n1)CC(C)(C(=O)NCc1ccccc1OC)N(c1ccc(C)cc1C)C2=O (configuration not stated),i
O=C1N(Cc2ccc(F)c(F)c2)CCCC12CCN(c1nc3ccccc3o1)C2 (configuration not stated),i
Cn1c(=O)c2ccc(C(=O)NC3CCCC3)cc2n2c(SCC(=O)Nc3ccccc3F)nnc12,i
O=C(COCC(=O)N1CCN(C(c2ccccc2)c2ccccc2)CC1)Nc1ccc(Cl)cc1C(=O)O,+
COc1ccc(OC)c(S(=O)(=O)N2CCN(S(=O)(=O)c3cc(OC)ccc3OC)CC2)c1,i
C=CCn1c(=O)c2ccc(C(=O)NC(C)C)cc2n2c(=O)n(CC(=O)Nc3cccc(Cl)c3)nc12,i
CN1CCCCC1CCNC(=O)c1ccc(N2CCOCC2)nc1 (configuration not stated),i
Cc1ccc(CN2CC(Oc3cccc(C(=O)N4CCOCC4)c3)C2)s1,i
O=C(OC[C@H]1O[C@H](O[C@H]2CO[C@H](CO)[C@@H](O)[C@@H]2O)[C@H](O)[C@@H](O)[C@H]1O)c1ccccc1,i
CC1=CC(=O)[C@H]2C(C)(C)CCC[C@]2(C)[C@@]1(O)CO,i
Cc1cccc(CN2C(=O)c3cc4ccccc4n3CC2(C)C(=O)NCc2ccccc2)c1 (configuration not stated),i
Cn1nccc1CN1CC2(C1)C(=O)Nc1ccccc12,i
O=C(Cn1nc2n(CCc3ccccc3)c(=O)c3ccccc3n2c1=O)Nc1ccccc1F,i
O=C1NC(=O)c2c1c(-c1ccccc1)cc1[nH]c3ccc(O)cc3c21,+
C=C(F)c1sc(CNCCCNc2cc(=O)c3ccccc3[nH]2)c(C)c1Br,+
SMILES,Methyltransferases
COc1cc2ncnc(Nc3ccc(F)c(Cl)c3)c2cc1OCCCN1CCOCC1,+
C=CCn1c(=O)c2ccc(C(=O)NC(C)C)cc2n2c(=O)n(CC(=O)Nc3cc(F)ccc3F)nc12,i
COc1cc(/C=C(\C#N)C(=O)c2ccc(O)c(O)c2)cc(I)c1O,+
CC(C)CNC(=O)c1ccc2c(=O)n(C(C)C)c3nn(CC(=O)NC4CCCCC4)c(=O)n3c2c1,i
COc1ccc(NC(=O)c2nc3sccn3c2-c2ccncc2)cc1,i
NCC1CCN(c2nccc(-c3ccc4ccccc4c3)n2)CC1,i
COC(=O)c1cc2n(n1)CC(C)(C(=O)NC1CCCCCC1)N(Cc1ccccc1OC)C2=O (configuration not stated),i
